Experimental findings from PubChem BioAssay (NCI) are described below.

This is part of a sample that, as a whole, favours compounds with a hit. Of some 79,000 tested, about 15% had one in any assay. Values without a mark were called inactive. Activity calls are given as the source filed them. Rule as the data show it: active = growth inhibition above about 70%; inactive = the rest.

A short description of the first experiment: NCI Yeast Anticancer Drug Screen. Data for the rad50 strain (AID 155).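 Also: 0% = growth of vehicle-only cultures of the same strain.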 Particulars: S. cerevisiae rad50 strain growth inhibition; at 5.0 µM (retest, dose inferred, filed as 0.5); active compounds read high. The method in brief:
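Inhibition values express reduced yeast growth in compound-treated cultures relative to vehicle-treated controls.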
Turning to `CCCC(C)(COC(N)=O)COC(=O)NC1CC1` (stereo not given), the growth inhibition was -8%.
The same measure, in the same setting: to `O=C(O)C(CSC(c1ccccc1)c1ccccc1)NC(=O)C(c1ccccc1)c1ccccc1` (stereo not given) belongs 6%; to `CC1=CC2CC(C)=C(CC[C@]3(C)CC[C@H]([C@@H](C)C(=O)O)OO3)C(C)(C)C2CC1` (stereo not given in full), 41%.
The same measure, in the same setting: to `O=[N+]([O-])/C=C/c1c(Cl)cccc1Cl` belongs 99% (active); to `O=[n+]1c2ccccc2n([O-])c2ccccc21.[Cl][Cu][Cl]`, 90% (active).
The same measure, in the same setting: in the case of `CC(=O)C(CN1CCOCC1)C(c1ccccc1)c1c(O)c2ccccc2oc1=O` (stereo not given) it was 7%; in that of `CC(C)c1oc(=O)cc2c1C(O)C1OC(=O)C3(C)C(O)C4OC4C2(C)C13` (stereo not given), 8%.
With `C#CCN1C(=O)N(CC#C)C(=O)C(CC#C)(C(CC=C)c2ccccc2)C1=O` (stereo not given), the growth inhibition is 1%.
Still for that read-out and setting: to `COC(=O)C1c2c(C)cc3n2C(C=CC3)C1C(=O)OC` (stereo not given) belongs 7%; to `[Cl][Hg][c]1ccc(Cl)s1`, 99% (active); to `N#CC(Cl)(Cl)CCl`, 6%.
On the same count and under the same terms, to `O=C1CCC(=O)N1SC(Cl)(Cl)Cl` belongs 21%; to `CCCC(=O)O.CCCC(=O)O.CCCC(=O)O.CCCC(=O)O.[Rh].[Rh]`, 25%; to `CC(CCC/C=C/CCCN(C)C(=N)N)CC(C)C1OC(=O)C(C)C(O)/C=C/C(C)C(O)C(C)C(O)C(C)C(O)CCCC(O)CC2(O)OC(CC(OC(=O)CC(=O)O)CC(O)CC(O)C(C)C(O)/C=C/C=C/C1C)CC(O)C2O` (stereo not given), -79%.
On the same count and under the same terms, in the case of `OC(CN(CCCl)CCCl)C(O)C(O)C(O)CN(CCCl)CCCl` (stereo not given) it was 6%; in that of `O=[N+]([O-])c1ccc(CS(=O)(=O)C(Cl)Cl)o1`, 10%; in that of `CC(C)c1cc([N+](=O)[O-])cc([N+](=O)[O-])c1O`, 9%.
On to `O=P(c1cccc(C(F)(F)F)c1)(c1cccc(C(F)(F)F)c1)c1cccc(C(F)(F)F)c1.O=P(c1cccc(C(F)(F)F)c1)(c1cccc(C(F)(F)F)c1)c1cccc(C(F)(F)F)c1.[Cl][Sn]([Cl])([Cl])[Cl]`, for which the growth inhibition was 3%.
For the compound `COc1cc(N(CC(C)Br)CC(C)Br)ccc1N=Nc1ccccc1C(=O)O` (stereo not given), the growth inhibition is 42%.
Still for that read-out and setting: to `C(=P(c1ccccc1)(c1ccccc1)c1ccccc1)[P+](c1ccccc1)(c1ccccc1)c1ccccc1.[Cl][Fe]([Cl])([Cl])[Br]` belongs 98% (active).
Same read-out and setting: in the case of `COc1ccc2c(c1)CCC(N1CCCC(=O)C1)C2` (stereo not given) it was 9%; in that of `C1CCNCC1.O=C([CH-]C(=O)C(F)(F)F)c1ccc2c(c1)C(=O)c1ccccc1-2.O=C([CH-]C(=O)C(F)(F)F)c1ccc2c(c1)C(=O)c1ccccc1-2.O=C([CH-]C(=O)C(F)(F)F)c1ccc2c(c1)C(=O)c1ccccc1-2.O=C([CH-]C(=O)C(F)(F)F)c1ccc2c(c1)C(=O)c1ccccc1-2.[Eu+3]`, 54%; in that of `O=C1C(=O)C(Br)(Br)C(Br)=C1Br`, -2%.
For the compound `CN(C)C(=S)Nc1nnc(NC23CC4CC(CC(C4)C2)C3)s1`, the growth inhibition is -1%.
Still for that read-out and setting: to `C[CH2][Hg]` belongs 98% (active); to `c1cc2n[pH]nc2cn1` (stereo not given), -10%; to `CCC[CH2][Sn]1([CH2]CCC)[O]CC(Cc2ccccc2)[O]1` (stereo not given), 31%.
Still for that read-out and setting: in the case of `Clc1ccccc1C#[C][Hg][C]#Cc1ccccc1Cl` it was 3%; in that of `CC12CCC3C(CC=C4CC(SC(=N)N)CCC43C)C1CCC2=O` (stereo not given), 0%; in that of `COc1ccccc1/C=C/[N+](=O)[O-]`, 90% (active).
Take `ClC(CN1CCCCC1)C(Cl)c1ccccc1` (stereo not given): the growth inhibition is 6%.
On the same count and under the same terms, to `CCC[CH2][Sn]1([CH2]CCC)[O]CC(CN2CCCCC2)[O]1` (stereo not given) belongs 25%.
`COC1OC(CO)C(O)C(O)[CH]1[Hg][Cl]` (stereo not given): the growth inhibition was 99% (active).
The same measure, in the same setting: in the case of `ClC1=C(Cl)C2(Cl)C(Cl)CC1(Cl)C2(Cl)Cl` (stereo not given) it was 0%.
`[Hg][c]1ccccc1`: the growth inhibition is 99% (active).
Consider `O=[N+]([O-])c1cccc(SC(Cl)(Cl)Cl)c1`, for which the growth inhibition is 8%.
On the same count and under the same terms, in the case of `CC1=C(O)C(=O)C=C2C1=CC=C1[C@@]2(C)CC[C@@]2(C)[C@@H]3C[C@](C)(C(=O)O)CC[C@]3(C)CC[C@]12C` it was 65%.
Same read-out and setting: in the case of `CCC[CH2][Sn]1([CH2]CCC)[O]C2C(O)OC(CO)C(O)C2[O]1` (stereo not given) it was 84% (active); in that of `O=[As]c1ccccc1O` (stereo not given), 1%.
Same read-out and setting: to `CC[PH+](CC)CC.[Cl][Au]` belongs 98% (active).

Staying with this experiment, now noted: S. cerevisiae rad50 strain growth inhibition; at 50.0 µM (retest, dose inferred, filed as 5.0); active compounds read high.
For the compound `CCCC(C)(COC(N)=O)COC(=O)NC1CC1` (stereo not given), the growth inhibition is 0%.
For `O=C(O)C(CSC(c1ccccc1)c1ccccc1)NC(=O)C(c1ccccc1)c1ccccc1` (stereo not given), the growth inhibition was 86% (active).
In the case of `CC1=CC2CC(C)=C(CC[C@]3(C)CC[C@H]([C@@H](C)C(=O)O)OO3)C(C)(C)C2CC1` (stereo not given in full), the growth inhibition was 98% (active).
On the same count and under the same terms, in the case of `O=[N+]([O-])/C=C/c1c(Cl)cccc1Cl` it was 99% (active).
Take `O=[n+]1c2ccccc2n([O-])c2ccccc21.[Cl][Cu][Cl]`: the growth inhibition was 98% (active).
Still for that read-out and setting: in the case of `CC(=O)C(CN1CCOCC1)C(c1ccccc1)c1c(O)c2ccccc2oc1=O` (stereo not given) it was 73% (active); in that of `CC(C)c1oc(=O)cc2c1C(O)C1OC(=O)C3(C)C(O)C4OC4C2(C)C13` (stereo not given), 65%; in that of `C#CCN1C(=O)N(CC#C)C(=O)C(CC#C)(C(CC=C)c2ccccc2)C1=O` (stereo not given), 96% (active).
The same measure, in the same setting: in the case of `COC(=O)C1c2c(C)cc3n2C(C=CC3)C1C(=O)OC` (stereo not given) it was 69%; in that of `[Cl][Hg][c]1ccc(Cl)s1`, 99% (active); in that of `N#CC(Cl)(Cl)CCl`, 41%.
Still for that read-out and setting: to `O=C1CCC(=O)N1SC(Cl)(Cl)Cl` belongs 26%.
With `CCCC(=O)O.CCCC(=O)O.CCCC(=O)O.CCCC(=O)O.[Rh].[Rh]`, the growth inhibition was 44%.
Consider `CC(CCC/C=C/CCCN(C)C(=N)N)CC(C)C1OC(=O)C(C)C(O)/C=C/C(C)C(O)C(C)C(O)C(C)C(O)CCCC(O)CC2(O)OC(CC(OC(=O)CC(=O)O)CC(O)CC(O)C(C)C(O)/C=C/C=C/C1C)CC(O)C2O` (stereo not given), for which the growth inhibition was 99% (active).
Same read-out and setting: in the case of `OC(CN(CCCl)CCCl)C(O)C(O)C(O)CN(CCCl)CCCl` (stereo not given) it was 81% (active).
As to `O=[N+]([O-])c1ccc(CS(=O)(=O)C(Cl)Cl)o1`, the growth inhibition was 79% (active).
Same read-out and setting: to `CC(C)c1cc([N+](=O)[O-])cc([N+](=O)[O-])c1O` belongs 88% (active); to `O=P(c1cccc(C(F)(F)F)c1)(c1cccc(C(F)(F)F)c1)c1cccc(C(F)(F)F)c1.O=P(c1cccc(C(F)(F)F)c1)(c1cccc(C(F)(F)F)c1)c1cccc(C(F)(F)F)c1.[Cl][Sn]([Cl])([Cl])[Cl]`, 79% (active).
Still for that read-out and setting: to `COc1cc(N(CC(C)Br)CC(C)Br)ccc1N=Nc1ccccc1C(=O)O` (stereo not given) belongs 96% (active).
On the same count and under the same terms, in the case of `C(=P(c1ccccc1)(c1ccccc1)c1ccccc1)[P+](c1ccccc1)(c1ccccc1)c1ccccc1.[Cl][Fe]([Cl])([Cl])[Br]` it was 99% (active); in that of `COc1ccc2c(c1)CCC(N1CCCC(=O)C1)C2` (stereo not given), 11%; in that of `C1CCNCC1.O=C([CH-]C(=O)C(F)(F)F)c1ccc2c(c1)C(=O)c1ccccc1-2.O=C([CH-]C(=O)C(F)(F)F)c1ccc2c(c1)C(=O)c1ccccc1-2.O=C([CH-]C(=O)C(F)(F)F)c1ccc2c(c1)C(=O)c1ccccc1-2.O=C([CH-]C(=O)C(F)(F)F)c1ccc2c(c1)C(=O)c1ccccc1-2.[Eu+3]`, 79% (active).
For the compound `O=C1C(=O)C(Br)(Br)C(Br)=C1Br`, the growth inhibition is 4%.
Still for that read-out and setting: in the case of `CN(C)C(=S)Nc1nnc(NC23CC4CC(CC(C4)C2)C3)s1` it was 61%; in that of `C[CH2][Hg]`, 99% (active).
Same read-out and setting: in the case of `c1cc2n[pH]nc2cn1` (stereo not given) it was 5%; in that of `CCC[CH2][Sn]1([CH2]CCC)[O]CC(Cc2ccccc2)[O]1` (stereo not given), 96% (active); in that of `Clc1ccccc1C#[C][Hg][C]#Cc1ccccc1Cl`, 34%.
Still for that read-out and setting: in the case of `CC12CCC3C(CC=C4CC(SC(=N)N)CCC43C)C1CCC2=O` (stereo not given) it was 33%.
Consider `COc1ccccc1/C=C/[N+](=O)[O-]`, for which the growth inhibition was 98% (active).
As for `ClC(CN1CCCCC1)C(Cl)c1ccccc1` (stereo not given), the growth inhibition is 28%.
For `CCC[CH2][Sn]1([CH2]CCC)[O]CC(CN2CCCCC2)[O]1` (stereo not given), the growth inhibition was 94% (active).
Same read-out and setting: in the case of `COC1OC(CO)C(O)C(O)[CH]1[Hg][Cl]` (stereo not given) it was 99% (active).
As for `ClC1=C(Cl)C2(Cl)C(Cl)CC1(Cl)C2(Cl)Cl` (stereo not given), the growth inhibition is -1%.
On the same count and under the same terms, in the case of `[Hg][c]1ccccc1` it was 94% (active); in that of `O=[N+]([O-])c1cccc(SC(Cl)(Cl)Cl)c1`, 97% (active).
Same read-out and setting: to `CC1=C(O)C(=O)C=C2C1=CC=C1[C@@]2(C)CC[C@@]2(C)[C@@H]3C[C@](C)(C(=O)O)CC[C@]3(C)CC[C@]12C` belongs 96% (active).
As for `CCC[CH2][Sn]1([CH2]CCC)[O]C2C(O)OC(CO)C(O)C2[O]1` (stereo not given), the growth inhibition was 99% (active).
As for `O=[As]c1ccccc1O` (stereo not given), the growth inhibition was 96% (active).
Still for that read-out and setting: to `CC[PH+](CC)CC.[Cl][Au]` belongs 98% (active).
